For three compounds, z-score and composite z-score results are on record in PubChem BioAssay.

The nature of assay [1]: A549 cell viability effects, profiling panel, calcein-AM fluorescence, 48 h, basal (AID 1162). Further: test concentration not given here. As to conditions: higher = more signal.
A short description of assay [2]: adipocyte viability effects, profiling panel, cell-based, 3T3-L1 adipocytes, calcein-AM fluorescence, 48 h, basal (AID 1163). Further: test concentration not given here. The conditions noted are these: 3T3-L1 adipocytes viability, higher = more signal.
The nature of assay [3]: HepG2 cell viability effects, profiling panel, calcein-AM fluorescence, 48 h, basal (AID 1164). Further: test concentration not given here. As to conditions: higher = more signal.
Assay [4] is described as follows: MM1S cell viability effects, profiling panel, calcein-AM fluorescence, 48 h, basal (AID 1165).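 Further: viability of MM1S multiple myeloma cells under basal unstimulated conditions; test concentration not given here.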 As to conditions: higher = more signal.
A short description of assay [5]: basal RPMI8226 viability, no added stimulus, profiling panel, cell-based, calcein-AM fluorescence, 48 h, PK04 Diversity Set (AID 1166).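 Further: cells grown under basal conditions without added stimulus; test concentration not given here.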 The conditions noted are these: RPMI8226 myeloma viability, higher = more signal.
The nature of assay [6]: basal HepG2 mitochondrial membrane potential changes, profiling panel, cell-based, JC-1 fluorescence, 24 h, 100 nL compound (AID 1167). Further: test concentration not given here. The conditions noted are these: higher = more signal.
Assay [7] can be described thus: basal 3T3-L1 adipocyte mitochondrial potential changes, profiling panel, cell-based, JC-1 fluorescence, 3T3-L1 adipocytes, 24 h, 100 nL compound (AID 1168). Further: test concentration not given here. The conditions noted are these: JC-1 mitochondrial fluorescence, higher = more signal, called active from +8 up or from −8 down.
A short description of assay [8]: basal RPMI8226 mitochondrial membrane potential changes, profiling panel, cell-based, JC-1 fluorescence, 24 h, 100 nL compound (AID 1169). Further: test concentration not given here. The conditions noted are these: RPMI8226 myeloma, JC-1 mitochondrial potential fluorescence, higher = more signal.
A short description of assay [9]: basal MM1S mitochondrial membrane potential changes, profiling panel, cell-based, JC-1 fluorescence, 24 h, 100 nL compound (AID 1170). Further: test concentration not given here. The conditions noted are these: higher = more signal.
Assay [10] is described as follows: A549 lung cancer cell viability effects, profiling panel, resazurin fluorescence, 24 h, PK04 Diversity Set (AID 1171). Further: test concentration not given here. The conditions noted are these: higher = more signal, called active from +8 up or from −8 down.
The nature of assay [11]: HepG2 liver cancer cell viability effects, profiling panel, resazurin fluorescence, 24 h, PK04 Diversity Set (AID 1172). Further: test concentration not given here. As to conditions: higher = more signal. (Resazurin is reduced to fluorescent resorufin, in cell work by metabolically active cells.)
Assay [12] in a line: basal S. cerevisiae growth modulation, no modifier, primary screen, OD600, strain BY4716, 24 h, basal condition (AID 1173). As to conditions: OD600, 24 h, higher = more signal, called active from +8 up or from −8 down.
Assay [13] can be described thus: MM1S myeloma cell viability, profiling panel, resazurin fluorescence, basal, 24 h, PK04 Diversity Set (AID 1174).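 Further: MM1S multiple myeloma cell line; test concentration not given here.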 The conditions noted are these: higher = more signal, called active from +8 up or from −8 down.
For assay [14], the target named is Dihydroorotate dehydrogenase (quinone), mitochondrial (Plasmodium falciparum (isolate 3D7)) (UniProt Q08210). Nature of the assay: PfDHODH enzyme inhibitors, primary screen, biochemical, C-terminal His tag, absorbance 600 nm (AID 1175).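 Further: recombinant parasite enzyme with a five histidine tag at its C terminus; test concentration not given here.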 The conditions noted are these: DCIP absorbance 600 nm, higher = more signal, called active from +8 up or from −8 down.
Sequence of Dihydroorotate dehydrogenase (quinone), mitochondrial (Plasmodium falciparum (isolate 3D7)) (Q08210 whole entry, looked up): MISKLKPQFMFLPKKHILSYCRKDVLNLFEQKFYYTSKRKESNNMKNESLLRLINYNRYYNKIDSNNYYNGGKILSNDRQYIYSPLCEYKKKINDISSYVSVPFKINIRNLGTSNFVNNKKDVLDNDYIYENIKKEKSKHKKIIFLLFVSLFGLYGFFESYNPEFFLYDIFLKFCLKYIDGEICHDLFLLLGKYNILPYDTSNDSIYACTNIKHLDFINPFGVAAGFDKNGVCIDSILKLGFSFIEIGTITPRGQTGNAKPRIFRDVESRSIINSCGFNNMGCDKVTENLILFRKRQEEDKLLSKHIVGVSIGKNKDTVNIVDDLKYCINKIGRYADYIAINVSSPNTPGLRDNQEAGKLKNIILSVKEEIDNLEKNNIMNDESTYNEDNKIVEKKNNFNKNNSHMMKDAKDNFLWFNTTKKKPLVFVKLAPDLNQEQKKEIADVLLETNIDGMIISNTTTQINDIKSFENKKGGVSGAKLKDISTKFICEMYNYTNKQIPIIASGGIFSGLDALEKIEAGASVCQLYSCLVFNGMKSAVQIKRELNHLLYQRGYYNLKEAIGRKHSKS
A short description of assay [15]: P. aeruginosa biofilm formation inhibitors, primary screen, strain PAO1, LB-PBS medium, absorbance 600 nm (AID 1176). Further: test concentration not given here. As to conditions: P. aeruginosa PAO1 growth/biofilm, A600, 12 h; higher = more signal.
The nature of assay [16]: S. cerevisiae RM11-1a growth modifiers, primary screen, strain RM11-1a, OD600, basal, 24 h (AID 1177).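 Further: cultures grown under basal conditions with no added stressor; test concentration not given here.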 The conditions noted are these: OD600, 24 h, higher = more signal, called active from +8 up or from −8 down.
The nature of assay [17]: E. coli acrAB mutant growth effects, primary screen, E. coli filamentation inducers, strain DRC39, OD650, 24 h (AID 1178).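 Further: growth measured as culture turbidity by optical density at 650 nm; test concentration not given here.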 The conditions noted are these: higher = more signal, called active from +8 up or from −8 down.
Assay [18] in a line: E. coli acrAB mutant growth effects, primary screen, E. coli filamentation inducers, strain DRC39, OD650, 48 h (AID 1179).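 Further: screen aims at cell division blockers that make cells filament.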 As to conditions: E. coli DRC39 delta-acrAB growth, higher = more signal, called active from +8 up or from −8 down.
Assay [19] in a line: RPMI8226 myeloma cell viability, profiling panel, resazurin fluorescence, basal, 24 h, PK04 Diversity Set (AID 1180).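 Further: RPMI8826 multiple myeloma cell line at 5000 cells per well; test concentration not given here.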 The conditions noted are these: higher = more signal.
Assay [20] addresses E3 ubiquitin-protein ligase XIAP (Homo sapiens) (UniProt P98170). Nature of the assay: XIAP binders, primary screen, biophysical, small-molecule microarray, fluorescence 635 nm (AID 1181).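 Further: score merges 667 nm emission and signal to noise over triplicate slides.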 The conditions noted are these: small-molecule microarray binding, higher = more signal.

Where “and” joins values, the source holds several entries; their conditions need not be identical. Identical values can stand only once. Calls of active or inactive are those of the source. Unless noted, how the calls were made is not given here.

Sequence of E3 ubiquitin-protein ligase XIAP (Homo sapiens) (P98170 whole entry, looked up): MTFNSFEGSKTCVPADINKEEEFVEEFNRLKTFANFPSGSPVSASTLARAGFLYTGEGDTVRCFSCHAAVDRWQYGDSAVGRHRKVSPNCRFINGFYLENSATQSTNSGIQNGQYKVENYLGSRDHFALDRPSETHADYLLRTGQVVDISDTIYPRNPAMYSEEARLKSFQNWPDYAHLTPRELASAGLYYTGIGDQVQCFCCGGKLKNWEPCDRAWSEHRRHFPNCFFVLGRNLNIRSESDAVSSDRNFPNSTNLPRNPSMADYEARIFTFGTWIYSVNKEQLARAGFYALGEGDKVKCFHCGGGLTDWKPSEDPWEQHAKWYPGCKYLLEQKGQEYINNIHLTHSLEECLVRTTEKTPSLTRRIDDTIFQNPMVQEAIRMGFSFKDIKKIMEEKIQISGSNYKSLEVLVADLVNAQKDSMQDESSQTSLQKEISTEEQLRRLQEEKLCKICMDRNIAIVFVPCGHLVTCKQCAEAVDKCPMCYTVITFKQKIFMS

`C=C[C@@H](C)[C@@H](O)c1ccc(O)c2ccccc12`: the z-score in [1] was 0.799 and -0.778; in assay [2], -0.468 and 0.56; in assay [3] it was -0.165 and -1.36; in assay [4], -2.83 and -2.76; in assay [5], -1.07 and -1.45; in [6], -2.11 and -2.44. For the same compound, the z-score is -0.672 (inactive) and -0.253 (inactive) in assay [7]; -0.994 and -0.39 in assay [8]; -1.51 and -1.39 in assay [9]; -0.852 (inactive) and -0.3 (inactive) in assay [10]; -0.278 and 0.0891 in [11]; -14.7 (active) and -15 (active) in assay [12]. Also, the z-score in [13] is -0.938 (inactive) and -1.51 (inactive); in [15], 0.814 (inactive) and -0.0697 (inactive); in assay [16] it was -0.143 (inactive) and 0.291 (inactive); in assay [17], 0.652 (inactive) and 0.297 (inactive); in assay [18], 0.347 (inactive) and 0.106 (inactive); in assay [19], -0.777 and -1.42. Also, the composite z-score in [14] was -2.38 (inactive) and -3.35 (inactive); in assay [20] it was -0.22 and 1.24.

Turning to `C[N+](C)(C)CCCCNC(=O)[C@@H]1C[C@@H]2C(=O)N[C@@H](CCCC[N+](C)(C)C)C(=O)N2[C@@H]1c1cccc(OCCO)c1`, the z-score in [1] was 0.901 and 1.05; in assay [2] it was 0.462 and -0.276; in [3], -0.517 and 0.473; in [4] it was -0.531 and -0.212; in assay [5] it was -0.719 and -0.495; in assay [6] it was 0.0138 and 1.44. Besides, the z-score in [7] was -0.393 (inactive) and 0.547 (inactive); in assay [8], 0.352 and -0.897; in assay [9] it was -0.218 and 0.26; in assay [10], -0.375 (inactive) and -0.0246 (inactive); in assay [11], -0.249 and -0.0346; in [12], 0.962 (inactive) and 0.187 (inactive). Moreover, the z-score in [13] is 0.405 (inactive) and 0.349 (inactive); in assay [15] it was -0.239 (inactive) and 0.022 (inactive); in assay [16] it was 1.57 (inactive) and 0.24 (inactive); in assay [17], 0.113 (inactive) and -0.132 (inactive); in assay [18], -0.0555 (inactive) and 0.517 (inactive); in assay [19], 0.399 and 0.607. Also, the composite z-score in assay [14] is -30.9 (active) and -30.3 (active); in assay [20], 1.01 and -0.22.

For the compound `CON(C)C(=O)c1nnc2c3ccccc3n(S(=O)(=O)c3ccc(C)cc3)c2n1`, the z-score in assay [1] was 0.318 and 1.25; in assay [2], 0.495 and -0.447; in assay [3], -1.33 and -0.298; in assay [4], 0.14 and 0.0315; in assay [5] it was 0.496 and -0.588; in assay [6], -1.61 and -1.52. For the same compound, the z-score in assay [7] was -0.301 (inactive) and -0.0202 (inactive); in assay [8], 0.218 and 0.4; in assay [9], -0.436 and -0.72; in assay [10], 0.617 (inactive) and -0.146 (inactive); in assay [11] it was -0.311 and -0.466; in assay [12] it was -0.148 (inactive) and -0.378 (inactive). Further, the z-score in [13] is -0.125 (inactive) and -0.498 (inactive); in [15], -0.446 (inactive) and 0.757 (inactive); in assay [16], -0.469 (inactive) and -0.226 (inactive); in assay [17] it was -0.339 (inactive) and 0.046 (inactive); in [18], -0.512 (inactive) and -0.404 (inactive); in assay [19], -0.691 and -0.232. The composite z-score in assay [14] is 0.354 (inactive) and -0.588 (inactive); in assay [20], -0.146 and 0.687.
